Sampled rows, rich in hits. Any-hit rate of the full collection: about 3.2%.
SMARCA2 act: SMARCA2 function activation, primary screen. MG213 cells, MMTV-luciferase reporter, dexamethasone, overnight. activation, % at 9.1 µM. actives 1% (n = 370,000); in the data active = activation above about 7.8%;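 note: 0% = vehicle wells and 100% = reference activator wells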
CDK5 p35 inh: inhibitors of human CDK5/p35 kinase. inhibition, % at 10 µM. Q00535+Q15078. Recombinant CDK5/p35, ADP-Glo luminescence, 60 min. actives 0.01% (n = 330,000);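 active = highest replicate inhibition of at least 50% and at least 75% of replicates reaching 50%; inconclusive = only one of the two criteria met; inactive = both criteria failed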;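 note: plate controls were DMSO neutral control for no effect and GW8510 at 10 µM for full effect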
dFosB act: enhances mouse delta FosB homodimer DNA binding | purified delta FosB, TAMRA-CDK5 oligo fluorescence polarization; percent of positive-control signal above neutral wells | actives 0.99% (n = 340,000) | AID 493131 | P13346 | activation, % at 25 µM;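 active = mean activation above about 17%, with every replicate also reaching it, limit read from the data, passing the limit was not always enough; inconclusive = only one of the two conditions met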
Target sequence (P13346 whole entry, looked up): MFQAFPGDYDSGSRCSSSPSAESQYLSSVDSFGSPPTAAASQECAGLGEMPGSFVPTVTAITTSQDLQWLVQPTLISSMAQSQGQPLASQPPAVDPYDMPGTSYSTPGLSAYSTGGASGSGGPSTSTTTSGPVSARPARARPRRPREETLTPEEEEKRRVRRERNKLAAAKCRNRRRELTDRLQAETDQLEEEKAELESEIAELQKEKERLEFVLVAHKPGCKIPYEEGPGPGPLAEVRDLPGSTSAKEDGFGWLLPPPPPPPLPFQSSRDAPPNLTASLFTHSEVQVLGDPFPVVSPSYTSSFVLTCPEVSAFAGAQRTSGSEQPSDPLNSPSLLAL
Rtt109 HAT inh: blocks Candida albicans Rtt109/Vps75 acetyltransferase activity; inhibition, % at 34.9 µM; purified Rtt109/Vps75, ThioGlo CoA-SH fluorescence, 4 h; AID 540336; Q5AAJ8; actives 0.16% (n = 330,000);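 active = inhibition of at least 50% in every replicate; inconclusive = best replicate reaches 50% inhibition but some replicates fall short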
Target sequence (Q5AAJ8 whole entry, looked up): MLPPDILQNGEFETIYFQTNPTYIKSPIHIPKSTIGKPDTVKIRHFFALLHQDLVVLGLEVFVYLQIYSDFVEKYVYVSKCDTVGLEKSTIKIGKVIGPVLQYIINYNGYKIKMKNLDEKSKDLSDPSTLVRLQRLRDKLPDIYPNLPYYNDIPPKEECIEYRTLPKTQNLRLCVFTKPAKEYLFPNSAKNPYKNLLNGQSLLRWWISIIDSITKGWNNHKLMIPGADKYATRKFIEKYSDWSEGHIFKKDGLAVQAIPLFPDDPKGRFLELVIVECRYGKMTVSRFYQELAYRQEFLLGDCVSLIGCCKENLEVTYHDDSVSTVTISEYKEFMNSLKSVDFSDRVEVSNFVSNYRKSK
Dyrk1A ADPGlo: blocks rat Dyrk1A kinase activity; ADP-Glo luminescence, NFATc1 peptide; inhibition, % at 12.5 µM; AID 504441; actives 0.43% (n = 310,000); in the data active = inhibition above about 50%;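 note: plate controls were vehicle with enzyme for no effect and no enzyme for full effect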
esBAF inh: inhibitors of esBAF chromatin remodeling in mouse ES cells. Bmi1-luciferase knock-in reporter, 24 h; 100% = twice the neutral-well signal. reporter increase, % at 12.5 µM. actives 2% (n = 350,000). AID 602393; in the data active = activation above about 40%; inconclusive = no clear call, values can overlap the other calls;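 note: 0% = median of the plate's neutral control wells and 100% = double that signal; a rise in the Bmi1 reporter signal indicates esBAF inhibition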
Dyrk1A artifact: ADP-Glo luciferase interference, Dyrk1A counter-screen; shares compounds with Dyrk1A ADPGlo; ADP-Glo luciferase artifact assay, no Dyrk1A, luminescence; AC50, µM (series often up to 12 µM), for the others: at the highest dose activity change, negative = inhibition; 1,300 tested, under 10 active;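 active = fitted half-maximal dose AC50 no more than ten times the top valid tested dose, with luminescence dropping as dose rises; inconclusive = poor fit, or flat fit with 30 to 70% inhibition; inactive = the rest, signal increases included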
* marks the source's active call; other numbers are inactive results; ? = inconclusive; / = not tested or not shown; ! = a repeat was not active.

SMILES	SMARCA2 act	CDK5 p35 inh	dFosB act	Rtt109 HAT inh	Dyrk1A ADPGlo	esBAF inh	Dyrk1A artifact
Nc1ccc(-c2ccc(C(=O)O)s2)cn1	-1.5	2.1	5.1	-9.2	71.0*	10.5	6.8%
CC(=O)N1[C@@H]2c3ccc(C4=CCCC4)c(=O)n3C[C@H]1[C@H](CO)[C@H]2C(=O)NCc1ccccc1	/	/	/	/	/	1.8	/
CN(C)S(=O)(=O)c1cccc(NC(=S)Nc2cccc3cnccc23)c1	-7.1	2.1	-7.6	-2.3	55.8*	/	8.1%
Cc1cccc(CSc2nncc(=O)[nH]2)c1	1.1	1.5	-4.7	9.7	-0.4	-3.3	/
C[C@H](CO)N1C[C@H](C)[C@H](CN(C)C(=O)Nc2ccc(F)cc2)Oc2ncc(-c3ccc(C#N)cc3)cc2C1=O	/	/	/	/	/	-19.0	/
C[C@@H]1O[C@@H](O[C@H]2[C@H](O)[C@@H](O)[C@H](Oc3c(-c4ccc(O)c(O)c4)oc4cc(O)cc(O)c4c3=O)O[C@@H]2CO)[C@H](O)[C@H](O)[C@H]1O	2.0	3.1	1.2	0.5	52.1*	17.2	7.5%
CN=C1S/C(=C\c2ccc(O)c(Br)c2)C(=O)N1C	0.8	5.9	-2.4	2.3	91.0*	23.1	3.8%
CCCCCCCCCCCCCCCC[N+](C)(C)CCN(Cc1ccc(OC)cc1)c1ncccn1	/	0.8	-176.2	87.7*	63.4*	-70.1	11.3%
O=C(O)COc1ccc(/C=C/c2ccc3cccc([N+](=O)[O-])c3n2)cc1	-1.1	-3.6	-7.1	13.6	65.6*	/	9.5%
C[C@@H]1CCCCO[C@H](CN(C)CC2CC2)[C@H](C)CN([C@@H](C)CO)C(=O)c2cc(NS(=O)(=O)c3cn(C)cn3)ccc2O1	/	/	/	/	/	-3.4	/
CC(/C=C/c1ccc2c(c1)OCO2)=N\NC(=O)COc1ccccc1C	-2.3	0.0	14.9	3.0	8.1	-1.0	/
COCCCNc1ccn2nc(-c3ccccc3)cc2n1	1.2	/	/	/	/	-62.0	/
O=c1cc[nH]c2ccc(Cl)cc12	-2.6	1.6	4.4	-4.3	50.4*	0.4	8.5%
Cn1c(=O)[nH]c2cc3ccccc3cc21	-3.7	0.6	-1.6	6.0	51.9*	-12.9	10.1%
O=C(Nc1nnc(-c2ccc(F)cc2)s1)Nc1ccccc1F	-1.5	/	/	/	/	/	/
C[C@@H](O)C#Cc1ccc([C@@H]2[C@@H](CO)N3CCCCN(C(=O)c4ccc5c(c4)OCO5)C[C@H]23)cc1	/	/	/	/	/	-3.4	/
O=C(c1ccc2oc(CCCc3ccccc3)nc2c1)N1CCCCC1CO (configuration not stated)	2.6	-1.0	-1.5	2.9	1.7	/	/
Fc1ccc2c(c1)[C@H]1OCC[C@H]1[C@@H](c1ccco1)N2	3.0	1.4	-2.4	0.6	11.1	26.2	/
COc1cc(-c2cn(S(=O)(=O)c3cccc4nsnc34)nc2N)cc(OC)c1OC	-2.7	1.2	1.5	-1.1	82.5*	-13.8	10.2%
Cc1cccc(Nc2nc(N)c([N+](=O)[O-])c(N3CCC(C)CC3)n2)c1	-0.4	1.7	13.2	5.3	50.3*	/	6.4%
CCN(CC)CCn1c2ccccc2c(=O)c2c(O)ccc(O)c21	7.7	3.0	-5.4	-6.5	84.8*	/	6.8%
O=c1c(O[C@@H]2O[C@H](CO)C(O)C2O)c(-c2ccc(O)c(O)c2)oc2cc(O)cc(O)c12 (some centres not stated)	/	-0.6	0.5	-0.8	63.5*	/	13.2%
CCOc1ccccc1C(=O)Nc1ccccc1C(N)=O	-0.7	1.4	-3.7	-3.7	55.8*	-2.0	8.8%
Cn1c(C(=O)NC2CC2)cc2c(=O)n(C)c3ccccc3c21	-1.1	5.7	-9.6	-9.0	53.9*	-6.4	9.2%
Brc1ccccc1C1=Nn2c(nnc2-c2ccccc2)SC1	-2.6	0.6	-6.2	0.0	73.2*	16.6	8.4%
SMILES	SMARCA2 act	CDK5 p35 inh	dFosB act	Rtt109 HAT inh	Dyrk1A ADPGlo	esBAF inh	Dyrk1A artifact
O=C(c1ccc2c(c1)OCCCO2)N1CCCCC1	1.4	-0.1	2.4	2.3	59.2*	/	6.6%
CCS(=O)(=O)N1Cc2ccccc2CC1C(=O)Nc1ccc(NC(C)=O)cc1 (configuration not stated)	-0.8	-1.3	-8.2	2.1	5.1	/	/
COc1cccc(NC(=O)Nc2cc(C)on2)c1	5.7	0.6	-12.5	0.2	-5.5	16.2	/
CC(=O)c1c(C)[nH]c(C(=O)Nc2ccc(Cl)cc2F)c1C	0.5	0.7	-8.1	-3.0	-3.6	27.6	/
O=C1C(Nc2ccc(O)cc2)=C/C(=N/S(=O)(=O)c2cccs2)c2ccccc21	-13.0	10.2	-14.7	-11.5	70.2*	/	3.9%
COc1cccc(S(=O)(=O)N[C@H]2C=C[C@H](CC(=O)NCc3ccccc3)O[C@@H]2CO)c1	/	/	/	/	/	-1.2	/
Cc1c(C)n(CCCN(C)C)c2ncnc(NCc3ccccc3)c12	-1.1	-0.4	-0.8	4.6	1.0	3.8	/
CCCN(C)C[C@H]1Oc2ncc(C#CCC(C)C)cc2C(=O)N([C@H](C)CO)C[C@@H]1C	/	/	/	/	/	0.3	/
COc1cc2oc3ccc(C#Cc4ccccn4)cc3c(=O)c2cc1OC	2.5	-0.4	-11.7	-1.4	-1.2	15.5	/
COCC(=O)N(C)C[C@H]1Oc2ncc(-c3ccc(F)cc3)cc2C(=O)N([C@@H](C)CO)C[C@@H]1C	/	/	/	/	/	-0.6	/
Cc1ccc(C(=O)CNc2ccc(Br)cc2)cc1	3.7	-1.4	2.5	-9.0	2.4	21.2	/
N=C(N)N=Nc1c(O)[nH]c2ccc(Br)cc12	-0.4	33.7	15.9	11.2	62.6*	/	8.3%
COc1ccc(-n2cc(C(=O)O)c3ccccc3c2=O)cc1	-3.3	0.8	0.7	-5.6	10.3	-9.7	/
CCc1ncc(/C=C2\C(=O)Nc3ccccc32)[nH]1	0.3	11.2	-2.9	1.9	56.6*	/	6.5%
NC1=NC(=O)/C(=C\c2ccc(-c3ccc(Cl)cc3)o2)S1	4.3	2.0	1.8	8.7	58.3*	25.4	7.4%
CCOc1cc2c(C#N)c(N3CCCC3)nc(N)c2c(N)n1	1.4	-1.6	-5.5	-5.6	-0.8	-0.6	/
OCC[C@@H]1C[C@H](O)[C@@H](O)[C@@]2(CCc3ccccc3CO2)O1	-0.2	1.6	5.8	8.1	51.8*	-12.8	7.1%
CCNC(=O)[C@@H]1[C@@H](CO)[C@@H]2Cn3c(ccc(-c4cccc(F)c4)c3=O)[C@H]1N2C(=O)c1ccccn1	/	/	/	/	/	-3.6	/
N#Cc1c(N2CCCC2)nc(N)c2c(N)nc(N3CCCC3)cc12	1.8	0.5	4.2	-3.6	67.2*	69.1*	9.4%

Source: PubChem (several laboratories)
